Measured values taken from paper PMC12529666, “Dysregulation of AGO2-miRNA dynamics underlies the AGO2-associated Lessel–Kreienkamp syndrome”.
Numbering of substitutions follows the chain as printed.

Key:
Assay in all cases: RNA Bind-n-Seq (nitrocellulose filter binding and sequencing); miR-122 guide loaded in AGO2; 60 min incubation; 30 mM Tris pH 8.0, 100 mM potassium acetate, 2 mM magnesium acetate, 0.5 mM TCEP, 0.005% NP-40, 0.01 mg/ml yeast tRNA; 3 nM AGO2-miR-122, 100 nM RNA library; 60; high values mean tight binding
Conditions in all cases: protein: recombinant; tags: His6 (N-terminal, pFastBac HTA)
[1] = biological target: AGO2 WT (phosphosite mutant background) (Homo sapiens, UniProt Q9UKV8 1-859, S387D;S824A;S828D;S831D;S834A)
Method in brief: (§1)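 His-tagged AGO2 was expressed in Sf9 insect cells by baculovirus, loaded with a synthetic guide RNA, and purified by Ni-NTA and a biotinylated capture oligo. Bound RNA was extracted, reverse-transcribed, barcode-amplified and Illumina-sequenced. Fold enrichment is each sequence's read fraction divided by its input-library read fraction.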

AGO2 L192P = AGO2 L192P (Homo sapiens, UniProt Q9UKV8 1-859, L192P;S387D;S824A;S828D;S831D;S834A)
Method in brief: as §1

AGO2 A367P = AGO2 A367P (Homo sapiens, UniProt Q9UKV8 1-859, A367P;S387D;S824A;S828D;S831D;S834A)
Method in brief: as §1

AGO2 T357M = AGO2 T357M (Homo sapiens, UniProt Q9UKV8 1-859, T357M;S387D;S824A;S828D;S831D;S834A)
Method in brief: as §1

AGO2 F182del = AGO2 F182del (Homo sapiens, UniProt Q9UKV8 1-859, S387D;S824A;S828D;S831D;S834A;del182-182)
Method in brief: as §1

Chain of AGO2 T357M (Q9UKV8 whole entry T357M/S387D/S824A/S828D/S831D/S834A): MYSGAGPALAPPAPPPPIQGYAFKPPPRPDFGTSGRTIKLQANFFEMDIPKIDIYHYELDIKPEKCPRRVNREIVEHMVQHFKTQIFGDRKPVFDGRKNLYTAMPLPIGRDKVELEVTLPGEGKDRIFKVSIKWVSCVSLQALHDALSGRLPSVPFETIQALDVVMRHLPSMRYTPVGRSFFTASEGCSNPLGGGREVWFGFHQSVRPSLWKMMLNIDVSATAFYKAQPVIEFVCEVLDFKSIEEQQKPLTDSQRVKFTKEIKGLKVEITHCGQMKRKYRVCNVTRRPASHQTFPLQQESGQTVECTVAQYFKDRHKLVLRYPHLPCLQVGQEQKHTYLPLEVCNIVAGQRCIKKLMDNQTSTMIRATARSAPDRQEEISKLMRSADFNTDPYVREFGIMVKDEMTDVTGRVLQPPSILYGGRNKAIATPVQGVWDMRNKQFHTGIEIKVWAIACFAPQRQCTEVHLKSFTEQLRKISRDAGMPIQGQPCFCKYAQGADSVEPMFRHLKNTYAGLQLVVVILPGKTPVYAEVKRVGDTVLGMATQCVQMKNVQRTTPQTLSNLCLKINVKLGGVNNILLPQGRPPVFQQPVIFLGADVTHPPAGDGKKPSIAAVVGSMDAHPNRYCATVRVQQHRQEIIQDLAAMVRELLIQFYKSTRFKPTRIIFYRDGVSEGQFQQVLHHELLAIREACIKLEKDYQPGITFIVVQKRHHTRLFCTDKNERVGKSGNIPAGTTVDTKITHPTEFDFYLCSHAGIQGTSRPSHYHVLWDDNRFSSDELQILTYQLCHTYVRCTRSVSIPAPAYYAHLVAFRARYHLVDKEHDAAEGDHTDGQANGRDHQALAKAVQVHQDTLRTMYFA
Chain of AGO2 L192P (Q9UKV8 whole entry L192P/S387D/S824A/S828D/S831D/S834A): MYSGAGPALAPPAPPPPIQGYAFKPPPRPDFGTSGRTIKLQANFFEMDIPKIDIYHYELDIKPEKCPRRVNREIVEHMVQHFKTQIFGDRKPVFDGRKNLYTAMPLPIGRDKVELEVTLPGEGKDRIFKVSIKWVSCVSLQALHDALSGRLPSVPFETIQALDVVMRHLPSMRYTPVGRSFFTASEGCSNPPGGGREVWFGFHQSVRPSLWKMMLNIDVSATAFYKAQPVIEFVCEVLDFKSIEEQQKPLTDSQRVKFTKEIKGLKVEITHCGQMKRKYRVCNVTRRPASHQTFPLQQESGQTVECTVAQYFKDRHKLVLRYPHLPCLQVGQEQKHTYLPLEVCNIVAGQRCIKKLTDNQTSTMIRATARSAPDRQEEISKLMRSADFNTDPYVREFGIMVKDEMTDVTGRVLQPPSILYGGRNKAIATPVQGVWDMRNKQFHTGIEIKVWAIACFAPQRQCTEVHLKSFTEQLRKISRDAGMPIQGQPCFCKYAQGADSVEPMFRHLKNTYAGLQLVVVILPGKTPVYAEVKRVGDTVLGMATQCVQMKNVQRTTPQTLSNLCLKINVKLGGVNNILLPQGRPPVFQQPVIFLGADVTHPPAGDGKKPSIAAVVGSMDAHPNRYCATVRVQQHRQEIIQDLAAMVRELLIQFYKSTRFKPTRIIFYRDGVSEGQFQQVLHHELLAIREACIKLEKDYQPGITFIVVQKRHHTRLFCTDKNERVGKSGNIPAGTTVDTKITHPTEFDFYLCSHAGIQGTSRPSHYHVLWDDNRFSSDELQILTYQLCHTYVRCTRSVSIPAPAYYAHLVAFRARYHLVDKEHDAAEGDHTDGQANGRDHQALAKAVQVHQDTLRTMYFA
Chain of AGO2 F182del (Q9UKV8 other isoform, or with tags, fused parts or gaps S387D;S824A;S828D;S831D;S834A;del182-182): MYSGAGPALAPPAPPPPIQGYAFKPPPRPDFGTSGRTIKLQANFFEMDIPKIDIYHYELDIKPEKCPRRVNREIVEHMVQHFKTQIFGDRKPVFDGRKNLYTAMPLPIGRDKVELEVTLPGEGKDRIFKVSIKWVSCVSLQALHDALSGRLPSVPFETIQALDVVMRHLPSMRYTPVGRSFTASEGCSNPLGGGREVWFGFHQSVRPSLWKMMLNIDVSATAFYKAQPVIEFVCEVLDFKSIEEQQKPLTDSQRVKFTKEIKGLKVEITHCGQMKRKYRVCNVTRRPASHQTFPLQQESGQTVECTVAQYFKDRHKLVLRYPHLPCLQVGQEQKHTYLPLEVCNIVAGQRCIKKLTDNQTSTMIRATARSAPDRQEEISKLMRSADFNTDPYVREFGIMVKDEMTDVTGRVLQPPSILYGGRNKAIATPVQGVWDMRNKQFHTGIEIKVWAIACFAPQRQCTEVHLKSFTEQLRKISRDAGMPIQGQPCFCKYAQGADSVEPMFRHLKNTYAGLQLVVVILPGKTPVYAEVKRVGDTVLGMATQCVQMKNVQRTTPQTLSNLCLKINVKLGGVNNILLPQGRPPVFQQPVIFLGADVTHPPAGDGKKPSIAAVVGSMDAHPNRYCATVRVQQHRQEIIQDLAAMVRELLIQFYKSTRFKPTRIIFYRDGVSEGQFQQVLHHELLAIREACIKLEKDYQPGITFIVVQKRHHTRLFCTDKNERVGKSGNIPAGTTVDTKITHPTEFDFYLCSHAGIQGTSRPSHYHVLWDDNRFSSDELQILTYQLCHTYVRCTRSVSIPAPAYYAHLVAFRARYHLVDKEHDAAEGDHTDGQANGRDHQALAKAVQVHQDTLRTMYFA
Chain of AGO2 A367P (Q9UKV8 whole entry A367P/S387D/S824A/S828D/S831D/S834A): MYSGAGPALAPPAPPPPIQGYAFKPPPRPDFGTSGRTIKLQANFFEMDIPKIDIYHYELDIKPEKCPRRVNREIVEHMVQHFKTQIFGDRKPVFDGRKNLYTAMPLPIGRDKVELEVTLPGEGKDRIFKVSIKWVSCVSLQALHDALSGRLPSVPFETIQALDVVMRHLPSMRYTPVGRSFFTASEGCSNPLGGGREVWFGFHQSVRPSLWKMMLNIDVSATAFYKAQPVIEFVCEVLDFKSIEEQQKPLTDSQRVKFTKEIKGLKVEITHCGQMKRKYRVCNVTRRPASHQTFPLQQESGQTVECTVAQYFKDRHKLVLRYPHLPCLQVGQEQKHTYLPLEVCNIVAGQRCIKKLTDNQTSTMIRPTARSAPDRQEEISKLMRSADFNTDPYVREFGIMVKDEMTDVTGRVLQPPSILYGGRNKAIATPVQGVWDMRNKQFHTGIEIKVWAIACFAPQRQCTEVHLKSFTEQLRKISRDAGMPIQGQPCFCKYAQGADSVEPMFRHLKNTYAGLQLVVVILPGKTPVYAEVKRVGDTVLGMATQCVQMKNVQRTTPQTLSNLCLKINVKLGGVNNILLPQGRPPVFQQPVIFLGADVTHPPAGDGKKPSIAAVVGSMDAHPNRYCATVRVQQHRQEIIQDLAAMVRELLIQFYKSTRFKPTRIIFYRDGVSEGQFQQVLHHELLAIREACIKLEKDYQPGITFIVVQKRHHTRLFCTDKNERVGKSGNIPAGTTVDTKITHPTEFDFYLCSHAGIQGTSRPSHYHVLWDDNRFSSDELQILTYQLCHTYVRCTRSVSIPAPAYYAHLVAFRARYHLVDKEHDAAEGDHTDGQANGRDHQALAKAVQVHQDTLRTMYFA
Chain of AGO2 WT (phosphosite mutant background) (Q9UKV8 whole entry S387D/S824A/S828D/S831D/S834A): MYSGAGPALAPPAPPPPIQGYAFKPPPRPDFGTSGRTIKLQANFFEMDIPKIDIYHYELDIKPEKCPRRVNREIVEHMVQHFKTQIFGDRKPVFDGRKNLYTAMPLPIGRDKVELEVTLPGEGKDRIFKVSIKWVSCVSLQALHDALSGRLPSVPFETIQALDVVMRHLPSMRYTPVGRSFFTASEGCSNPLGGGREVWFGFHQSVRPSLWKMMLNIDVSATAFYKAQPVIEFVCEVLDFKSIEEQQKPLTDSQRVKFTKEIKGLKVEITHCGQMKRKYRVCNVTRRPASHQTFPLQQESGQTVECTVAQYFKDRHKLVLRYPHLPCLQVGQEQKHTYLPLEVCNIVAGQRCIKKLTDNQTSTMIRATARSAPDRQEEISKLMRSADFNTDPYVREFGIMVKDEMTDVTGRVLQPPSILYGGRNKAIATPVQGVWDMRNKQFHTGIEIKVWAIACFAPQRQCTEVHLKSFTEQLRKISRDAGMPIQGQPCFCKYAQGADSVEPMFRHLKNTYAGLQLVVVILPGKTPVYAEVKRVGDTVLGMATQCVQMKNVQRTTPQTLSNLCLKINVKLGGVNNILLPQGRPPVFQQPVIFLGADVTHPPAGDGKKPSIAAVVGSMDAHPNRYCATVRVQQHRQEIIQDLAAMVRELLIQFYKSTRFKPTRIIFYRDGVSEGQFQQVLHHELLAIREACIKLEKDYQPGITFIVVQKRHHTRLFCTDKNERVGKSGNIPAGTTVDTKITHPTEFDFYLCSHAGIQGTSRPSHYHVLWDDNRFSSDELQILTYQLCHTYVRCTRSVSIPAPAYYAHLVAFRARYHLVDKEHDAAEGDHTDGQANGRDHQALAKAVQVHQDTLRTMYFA

B1: GTATTTCA (ssRNA)
RNA 1: GAGUUCUACAGUCCGACGAUCCCAACGUAUUUCACACCUGGAAUUCUCGGGUGCCAA
RNA 2: UGGAGUGUGACAAUGGUGUUUG
DNA 1: GATCGTCGGACTGTAGAACTC
DNA 2: TTGGCACCCGAGAATTCCA
modifications: constant regions annealed to DNA blockers; guide miR-122 5' phosphate
binding signal [1]: 0.136 fold enrichment over input
binding signal (AGO2 L192P): 0.545 fold enrichment over input
binding signal (AGO2 A367P): 0.337 fold enrichment over input
binding signal (AGO2 T357M): 0.647 fold enrichment over input
binding signal (AGO2 F182del): 0.805 fold enrichment over input

B2: ACGCCCCA (ssRNA)
RNA 1: B1 RNA 1 with G27A, U28C, A29G, U30C, U31C, U32C
RNA 2: UGGAGUGUGACAAUGGUGUUUG
DNA 1: GATCGTCGGACTGTAGAACTC
DNA 2: TTGGCACCCGAGAATTCCA
modifications: constant regions annealed to DNA blockers; guide miR-122 5' phosphate
binding signal [1]: 0.123 fold enrichment over input
binding signal (AGO2 L192P): 0.538 fold enrichment over input
binding signal (AGO2 A367P): 0.215 fold enrichment over input
binding signal (AGO2 T357M): 0.719 fold enrichment over input
binding signal (AGO2 F182del): 0.236 fold enrichment over input

B3: ACGTTTCA (ssRNA)
RNA 1: B1 RNA 1 with G27A, U28C, A29G
RNA 2: UGGAGUGUGACAAUGGUGUUUG
DNA 1: GATCGTCGGACTGTAGAACTC
DNA 2: TTGGCACCCGAGAATTCCA
modifications: constant regions annealed to DNA blockers; guide miR-122 5' phosphate
binding signal [1]: 0.146 fold enrichment over input
binding signal (AGO2 L192P): 0.656 fold enrichment over input
binding signal (AGO2 A367P): 0.363 fold enrichment over input
binding signal (AGO2 T357M): 0.572 fold enrichment over input
binding signal (AGO2 F182del): 1.44 fold enrichment over input

B4: ATATTTTA (ssRNA)
RNA 1: B1 RNA 1 with G27A, C33U
RNA 2: UGGAGUGUGACAAUGGUGUUUG
DNA 1: GATCGTCGGACTGTAGAACTC
DNA 2: TTGGCACCCGAGAATTCCA
modifications: constant regions annealed to DNA blockers; guide miR-122 5' phosphate
binding signal [1]: 0.127 fold enrichment over input
binding signal (AGO2 L192P): 0.509 fold enrichment over input
binding signal (AGO2 A367P): 0.189 fold enrichment over input
binding signal (AGO2 T357M): 0.697 fold enrichment over input

B5: ACGCTCCG (ssRNA)
RNA 1: B1 RNA 1 with G27A, U28C, A29G, U30C, U32C, A34G
RNA 2: UGGAGUGUGACAAUGGUGUUUG
DNA 1: GATCGTCGGACTGTAGAACTC
DNA 2: TTGGCACCCGAGAATTCCA
modifications: constant regions annealed to DNA blockers; guide miR-122 5' phosphate
binding signal [1]: 3.15 fold enrichment over input
binding signal (AGO2 L192P): 10.8 fold enrichment over input
binding signal (AGO2 A367P): 14 fold enrichment over input
binding signal (AGO2 T357M): 1.98 fold enrichment over input
binding signal (AGO2 F182del): 15.2 fold enrichment over input

B6: GTATCTCA (ssRNA)
RNA 1: B1 RNA 1 with U31C
RNA 2: UGGAGUGUGACAAUGGUGUUUG
DNA 1: GATCGTCGGACTGTAGAACTC
DNA 2: TTGGCACCCGAGAATTCCA
modifications: constant regions annealed to DNA blockers; guide miR-122 5' phosphate
binding signal [1]: 0.141 fold enrichment over input
binding signal (AGO2 L192P): 0.597 fold enrichment over input
binding signal (AGO2 A367P): 0.455 fold enrichment over input
binding signal (AGO2 T357M): 0.579 fold enrichment over input
binding signal (AGO2 F182del): 1.35 fold enrichment over input

B7: ATGCCTCA (ssRNA)
RNA 1: B1 RNA 1 with G27A, A29G, U30C, U31C
RNA 2: UGGAGUGUGACAAUGGUGUUUG
DNA 1: GATCGTCGGACTGTAGAACTC
DNA 2: TTGGCACCCGAGAATTCCA
modifications: constant regions annealed to DNA blockers; guide miR-122 5' phosphate
binding signal [1]: 0.127 fold enrichment over input
binding signal (AGO2 L192P): 0.547 fold enrichment over input
binding signal (AGO2 A367P): 0.307 fold enrichment over input
binding signal (AGO2 T357M): 0.637 fold enrichment over input
binding signal (AGO2 F182del): 0.9 fold enrichment over input

B8: ACATCCCG (ssRNA)
RNA 1: B1 RNA 1 with G27A, U28C, U31C, U32C, A34G
RNA 2: UGGAGUGUGACAAUGGUGUUUG
DNA 1: GATCGTCGGACTGTAGAACTC
DNA 2: TTGGCACCCGAGAATTCCA
modifications: constant regions annealed to DNA blockers; guide miR-122 5' phosphate
binding signal [1]: 0.128 fold enrichment over input
binding signal (AGO2 L192P): 0.38 fold enrichment over input
binding signal (AGO2 A367P): 0.158 fold enrichment over input
binding signal (AGO2 T357M): 0.471 fold enrichment over input
binding signal (AGO2 F182del): 0.144 fold enrichment over input

B9: ATGTTTCA (ssRNA)
RNA 1: B1 RNA 1 with G27A, A29G
RNA 2: UGGAGUGUGACAAUGGUGUUUG
DNA 1: GATCGTCGGACTGTAGAACTC
DNA 2: TTGGCACCCGAGAATTCCA
modifications: constant regions annealed to DNA blockers; guide miR-122 5' phosphate
binding signal [1]: 0.125 fold enrichment over input
binding signal (AGO2 L192P): 0.54 fold enrichment over input
binding signal (AGO2 A367P): 0.311 fold enrichment over input
binding signal (AGO2 T357M): 0.58 fold enrichment over input
binding signal (AGO2 F182del): 0.814 fold enrichment over input

B10: ACATCCTG (ssRNA)
RNA 1: B1 RNA 1 with G27A, U28C, U31C, U32C, C33U, A34G
RNA 2: UGGAGUGUGACAAUGGUGUUUG
DNA 1: GATCGTCGGACTGTAGAACTC
DNA 2: TTGGCACCCGAGAATTCCA
modifications: constant regions annealed to DNA blockers; guide miR-122 5' phosphate
binding signal [1]: 0.144 fold enrichment over input
binding signal (AGO2 L192P): 0.376 fold enrichment over input
binding signal (AGO2 A367P): 0.171 fold enrichment over input
binding signal (AGO2 T357M): 0.475 fold enrichment over input
binding signal (AGO2 F182del): 0.153 fold enrichment over input
